Data published in PubChem BioAssay (EPA / NIEHS).
Values joined by “and” are separate entries in the source; they are usually repeats but may differ in a detail not shown here. Equal entries are not always repeated. Records with an inconclusive call do not appear. More than one record can exist for a structure, and the calls need not agree. Active and inactive are the calls of the source. Rule for the calls: active = hit-call score of the fitted dose curve at least 0.9, where 1 is the maximum; inconclusive = response in the unintended direction; inactive = score below 0.9.

What follows are compounds tested against human Retinoid X Receptor beta (RXRb), RXRB (gene 6257) (UniProt P28702) (assay: ATG_RXRb_TRANS: Attagene TRANS-FACTORIAL HepG2 Assay for human Retinoid X Receptor beta (RXRb) (AID 2283013)).
Chain of human Retinoid X Receptor beta (RXRb), RXRB (gene 6257) (P28702 whole entry, looked up): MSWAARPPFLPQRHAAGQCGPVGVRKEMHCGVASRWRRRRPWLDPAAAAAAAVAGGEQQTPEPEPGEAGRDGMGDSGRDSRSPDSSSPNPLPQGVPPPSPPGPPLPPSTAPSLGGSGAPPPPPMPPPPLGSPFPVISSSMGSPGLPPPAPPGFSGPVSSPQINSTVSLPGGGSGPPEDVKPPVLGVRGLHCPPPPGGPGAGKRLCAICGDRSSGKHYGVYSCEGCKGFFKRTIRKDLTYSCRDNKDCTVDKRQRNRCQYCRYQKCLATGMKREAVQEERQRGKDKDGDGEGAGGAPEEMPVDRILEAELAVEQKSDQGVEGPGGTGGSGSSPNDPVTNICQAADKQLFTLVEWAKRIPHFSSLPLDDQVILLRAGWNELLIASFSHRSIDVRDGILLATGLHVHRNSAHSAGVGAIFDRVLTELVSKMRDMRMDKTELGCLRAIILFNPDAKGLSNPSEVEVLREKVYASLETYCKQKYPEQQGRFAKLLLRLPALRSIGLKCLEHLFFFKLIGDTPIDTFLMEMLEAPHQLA
Experimental: ATG_TRANS is a cell-based, multiplexed-readout assay that uses HepG2, a human liver cell line, with measurements taken at 24 hours after chemical dosing in a 24-well plate.ATG_RXRb_TRANS is one of 30 assay component(s) measured or calculated from the ATG_TRANS assay. It is designed to make measurements of mRNA induction, a form of inducible reporter, as detected with fluorescence intensity signals by Reverse transcription polymerase chain reaction (RT-PCR) and Capillary electrophoresis technology.Data from the assay component ATG_RXRb_TRANS was analyzed into 1 assay endpoint. This assay endpoint, ATG_RXRb_TRANS, was analyzed in the positive analysis fitting direction relative to DMSO as the negative control and baseline of activity. Using a type of inducible reporter, measures of mRNA for gain-of-signal activity can be used to understand the reporter gene at the transcription factor-level as they relate to the gene RXRB. Furthermore, this assay endpoint can be referred to as a primary readout, because this assay has produced multiple assay endpoints where this one serves a reporter gene function. To generalize the intended target to other relatable targets, this assay endpoint is annotated to the nuclear receptor intended target family, where the subfamily is non-steroidal.
Human liver HepG2 cells are transiently transfected with multiple reporter transcription units (MRTUs) in 6-well plates using FuGene 6 reagent (Roche; 3 ml FuGene/1 mg DNA). The MRTU constructs are regulated by a cis-regulating element (promoter). […] A major difference between the CIS and TRANS system is that in CIS activities of endogenous TFs are measured, whereas the TRANS assay evaluates changes in activities of exogenous, chimeric NR-Gal4 proteins. […] At the end of 24 hour incubation, total RNA was isolated using TriZol reagent (Invitrogen). The isolated RNA is then reverse-transcribed using oligo(dT) primer and Mo-MLV reverse transcriptase (Invitrogen) with DNAse I (Ambion) treatment for 30 min. The one-tenth of the produced cDNA was amplified by PCR using Taq DNA polymerase (Invitrogen) and two reporter sequence-specific primers. The PCR products were fluorescently labeled by primer extension with 6-arboxyfluorescein (6-FAM) 5'-labeled reporter sequence-specific primer (2 min at 95 C, 20 s at 68 C and 10 min at 72 C) and these products were digested with 5U of HpaI (New England Biolabs) for 2h at 37 C. The fragments were purified using Qiaquick PCR columns (Qiagen), analyzed on an ABI 3130xL genetic analyzer (Applied Biosystems) with peak positions identified by using a set of X-rhodamine (ROX)-labeled MapMarker1000 molecular weight standards (BioVentures). The raw capillary electrophoresis data was processed using Attagraph software (Attagene).

outcome, inactive:
CCCOC(=O)c1cc(O)c(O)c(O)c1
CC[C@@H]1C[C@H](N(Cc2cc(C(F)(F)F)cc(C(F)(F)F)c2)C(C)=O)c2cc(C(F)(F)F)ccc2N1C(=O)OC(C)C
c1ccc2ccccc2c1
CC/C(=C(/CC)c1ccc(O)cc1)c1ccc(O)cc1
CCCCCCCCOC(=O)c1cc(O)c(O)c(O)c1
Cc1cn([C@H]2C[C@H](N=[N+]=[N-])[C@@H](CO)O2)c(=O)[nH]c1=O
O=CCCCC=O
CCO[Si](CCCNC(N)=O)(OCC)OCC
Oc1ccc2ccccc2c1
OCCO
CCCCCCCCCCCCO
NCc1cccc(C2CCN(C(=O)c3ccc(C#Cc4ccccc4F)o3)CC2)c1
CCCCCCCC[Si](OCC)(OCC)OCC
CCCCOC(=O)c1ccc(O)cc1
OC12N=C(c3ccccc3)SC1Cc1cc(Cl)ccc12 (stereo not given)
Cc1cc2c(cc1C(F)(F)F)N(C(=O)Nc1ccc(Oc3cccnc3C)nc1)CC2
Cc1cccc2ccccc12
CN1C(=O)CC[C@H]1c1cccnc1
c1ccc(C[n+]2cccc3ccccc32)cc1
CC(C)(O)c1ccc(CNC(=O)c2cccnc2Oc2ccc3nonc3c2)cc1
O=c1c(-c2ccc(O)cc2)coc2cc(O)cc(O)c12
O=C(Nc1ccc(Cl)cc1)Nc1ccc(Cl)c(Cl)c1
CC(C)(C)c1cc(/C=C2\SC(N)=NC2=O)cc(C(C)(C)C)c1O
O=C1CCC(C2CCCCC2)CC1
CC1=CC(=O)/C(=C(/C)O)C(=O)O1
CC(O)CC(C)(C)O (stereo not given)
COc1cc(C(=O)NC2CCN(C)CC2)ccc1Nc1ncc2c(n1)N(C1CCCC1)CC(F)(F)C(=O)N2C
CCCCCc1ccc(N)cc1
COCC(C)OCC(C)OCC(C)O (stereo not given)
CCCCCCCCCCCC[N+](C)(C)C
CC1(C)NC(=O)N(c2ccc([N+](=O)[O-])c(C(F)(F)F)c2)C1=O
CC(C)(c1cc(Br)c(O)c(Br)c1)c1cc(Br)c(O)c(Br)c1

AC50, active:
c1ccc2ccccc2c1 38.9 µM
CC/C(=C(/CC)c1ccc(O)cc1)c1ccc(O)cc1 6.68 µM [middle of 4 runs]
Cc1occc1C(=O)Nc1ccc(C(=O)N2CCC(F)(F)/C(=C\C(=O)N3CCC(N4CCCCC4)CC3)c3ccccc32)cc1 55.2 µM
CCCCCCCC[Si](OCC)(OCC)OCC 26.8 µM
CCCCOC(=O)c1ccc(O)cc1 26.9 µM and 26.4 µM
CCCCCCCCCCCO 47.8 µM
O=c1c(-c2ccc(O)cc2)coc2cc(O)cc(O)c12 25.2 µM and 27.2 µM
CCCCCCCCN(C)CCCCCCCC 43.5 µM
